Our source for the inhibition values is PubChem BioAssay AID651821 (The Scripps Research Institute Molecular Screening Center, 2012).

The whole screen tested about 370,000 compounds, of which about 4,700 (1.3%) were called active.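 How the source made its calls: active means inhibition above the plate cutoff, the mean of all test compounds on that plate plus 3 SD (cut at about 35% in these data); inactive means the rest.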 Many of the other results were omitted from the sample, so actives are more common in it than they were.

The experiment can be described thus: small molecules binding CAG repeat RNA – biochemical, fluorescence, primary screen (AID 651821).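 Further: 0% = DMSO alone and 100% = 100 µM mitoxantrone as full dye displacement; higher means more dye released from RNA so lower well fluorescence.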 The note with it: r(CAG) RNA repeat, TO-PRO-1 dye displacement fluorescence; at 3 µM; active compounds read high.
One may read the inhibition as the change of the read-out against control, counted positive when it falls. In the case of `Cc1ccc(S(=O)(=O)N2CCCC2CO)cc1` (configuration not stated), the inhibition was -2.42% (inactive).
With `CC(=O)Nc1ccc(NC(=O)c2ccc3c(c2)C(=O)N(c2ccccc2C)C3=O)cc1`, the inhibition is -2.08% (inactive).
As for `COc1ccc(S[C@]2(C(=O)N(C)C)CC(=O)N(c3ccc(OC)cc3)[C@@H]2c2ccc(OC)cc2)cc1`, the inhibition was 2.57% (inactive).
On to `O=S1(=O)c2ccc(N3CCN(Cc4ccccc4F)CC3)cc2Oc2ccccc2CN1Cc1cn(Cc2ccc(Cl)cc2)nn1`, for which the inhibition was 12.5% (inactive).
As to `Cc1cc(NS(=O)(=O)c2ccc(NC(=O)C(C)Oc3cccc(C)c3C)cc2)nc(C)n1` (configuration not stated), the inhibition was 18.4% (inactive).
Regarding `COC(=O)c1cccc(Cn2ccc3ccc(-c4ccc5ccn(C(=O)C6CCCCC6)c5c4)cc32)c1`, the inhibition is 12.2% (inactive).
Next, `Cc1ccc(S(=O)(=O)CCC(=O)OCC(=O)N(C)C2CCS(=O)(=O)C2)cc1` (configuration not stated): 2.79% (inactive); `CC(C)(C)c1ccc(CSc2nnc(-c3cccs3)o2)cc1`: -0.86% (inactive).
With `O=C1c2ccccc2NC(c2ccccc2O)N1NS(=O)(=O)c1ccccc1` (configuration not stated), the inhibition is 2.81% (inactive).
For `COc1ccc(OC)c(S(=O)(=O)Nc2ccccc2F)c1`, the inhibition was -3.01% (inactive).
With `C[C@H](NC(=O)[C@@H]1Cc2ccccc2CN1C(=O)OC(C)(C)C)C(=O)NC1CCCC1`, the inhibition was -7.18% (inactive).
Next, `CN(C(=O)CSc1nnc(Nc2ccccc2)s1)C1CCS(=O)(=O)C1` (configuration not stated): 0.39% (inactive).
As to `Cc1cc(=O)oc2c3c(cc(OCC(=O)N[C@H](C(=O)O)c4ccccc4)c12)OC(C)(C)CC3`, the inhibition was 33.1% (inactive).
Take `O=C(N/N=C/c1c(Cl)[nH]c2ccccc12)c1sc2ccccc2c1Cl`: the inhibition is 35.6% (active).
Consider `CC(=O)Oc1ccc(C)cc1N1C(=O)c2ccc(C(=O)O)cc2C1=O`, for which the inhibition is 4.11% (inactive).
Turning to `CCCc1cc(=O)[nH]c(SCC(=O)Nc2ccc(C(=O)Nc3ccccc3OC)cc2)n1`, the inhibition is 31.1% (inactive).
`Oc1c(Cl)cc(Cl)c(Cl)c1Cc1c(O)c(Cl)cc(Cl)c1Cl`: the inhibition is 94% (active).
For `CCOC(=O)c1ccccc1N1C(=O)C2Sc3[nH]c(=O)sc3C(/C=C/c3ccccc3)C2C1=O` (configuration not stated), the inhibition is 54% (active).
With `O=C(NCc1ccccc1)[C@@H]1CCCN1C(=O)[C@@H](NS(=O)(=O)c1ccc(F)cc1F)C1CCCCC1`, the inhibition is -1.8% (inactive).
For `O=C1[C@@H](c2ccccc2)[C@@H](c2ccccc2)N1c1ccccc1` the value was 2.62% (inactive); for `COc1ccccc1-c1ccc([C@@H]2C[C@H]3[C@H](CON3C)CN2S(=O)(=O)c2cc(Cl)cc(Cl)c2)cc1`, 5.7% (inactive); for `Cc1sc2nc(SCC(=O)c3ccc(O)c(O)c3)n(Cc3ccco3)c(=O)c2c1C`, 60.5% (active).
Consider `COc1ccc(S(=O)(=O)NC(=O)C2(C)CCN2C(=O)c2ccccc2CCc2ccccc2)cc1` (configuration not stated), for which the inhibition was 43.4% (active).
With `Cc1cc(OC(=O)NCCc2ccc(F)cc2)ccc1F`, the inhibition was 1.32% (inactive).
On to `COc1ccc(SSc2ccc(OC)cc2C(=O)O)c(C(=O)O)c1`, for which the inhibition is 2.51% (inactive).
Next, `O=C1c2cccc3cc(Br)cc(c23)C(=O)N1Nc1ccccc1`: 36.1% (active); `Cc1ccc(-n2c(SCC(=O)Nc3cccc4ccccc34)nnc2-c2ccco2)cc1`: 6.64% (inactive).
With `Cn1c2c(c(=O)n(C)c1=O)CN(Cc1ccco1)CN2`, the inhibition was -0.1% (inactive).
For `Cc1ccc(SC(CC(=O)c2ccc(C(C)(C)C)cc2)C(=O)O)cc1` (configuration not stated) the value was 42.9% (active); for `CCOc1ccc(-n2c(O)c(/C=N/Nc3nnc(C)c(=O)[nH]3)c3ccccc3c2=O)cc1`, 47.2% (active); for `Cc1ccc(C(=O)N(Cc2ccccn2)CC2CCCO2)cc1` (configuration not stated), -0.73% (inactive).
As to `COC(=O)C1=C(C(=O)OC)C2C=C(C(C)C)C1C(=O)C2(C)O` (configuration not stated), the inhibition is 2.51% (inactive).
On to `COc1ccnc(C(=O)N2CCC(Oc3cccnc3)CC2)c1`, for which the inhibition was 2.96% (inactive).
Next, `Cc1ccc(S(=O)(=O)N(C)CC(=O)NCCc2c[nH]c3ccccc23)cc1`: 0.8% (inactive); `CCOC(=O)c1csc(NC(=O)Nc2cccc(OC)c2)n1`: 61.3% (active); `COc1ccc(-c2cc(-c3nnc(SCc4ccc([N+](=O)[O-])cc4)n3N)[nH]n2)cc1`: 9.69% (inactive).
With `Cc1ccc(S(=O)(=O)N2[C@@H](c3cccc(Cl)c3)C(C(=O)O)=CC[C@H]2c2ccc(Cl)c(Cl)c2)cc1`, the inhibition is 25.1% (inactive).
Turning to `Cc1noc(C)c1C(=O)N1CCC1(C)C(=O)NS(=O)(=O)c1ccc(C#N)cc1` (configuration not stated), the inhibition was 0.97% (inactive).
As to `CN(c1ccccc1)S(=O)(=O)c1ccc(C(=O)NCc2cccnc2)cc1`, the inhibition was 2.25% (inactive).
As to `COC(=O)C1=C(C)N(Cc2cccc(C(F)(F)F)c2)C(=NCc2ccccc2)NC1c1ccc(Cl)cc1` (configuration not stated), the inhibition is 6.45% (inactive).
For the molecule `O=C(CN1CCN(C(=O)c2ccco2)CC1)Nc1ccc2c(c1)OCO2`, the inhibition was 0.64% (inactive).
For `Cc1ccc(Cn2c(SCC(=O)N/N=C/c3ccccc3OCC(=O)O)nc3ccccc32)cc1` the value was 50% (active); for `COc1ccc(NS(=O)(=O)c2cc(NC(=O)CC(=O)c3ccc([N+](=O)[O-])cc3)ccc2C)cc1`, 42.4% (active); for `COc1ccc(S(=O)(=O)NC(C)c2ccccc2)cc1C(=O)N1CCCCC1` (configuration not stated), -7.44% (inactive).
For `COc1ccc(NC(=O)CSc2nnnn2-c2cccc(OC)c2)cc1` the value was 1.33% (inactive).
Turning to `O=C(Nc1ccc2c(c1)CCC2)c1cccc(S(=O)(=O)Nc2ccccc2Cl)c1`, the inhibition was 57.2% (active).
`CCCCOCCCNC(=O)C[C@H]1C[C@@]2(C(=O)OC)C(=C[C@H](C(C)(C)C)O[C@@H]2C)N(CCc2ccc(OC)c(OC)c2)C1=O`: the inhibition was 2.98% (inactive).
On to `C=CCN=C1NC(c2ccccc2)C(C(=O)OC)=C(C)N1Cc1ccc(C(F)(F)F)cc1` (configuration not stated), for which the inhibition is 8.06% (inactive).
As to `COc1ccc(CNC(=O)CN(Cc2ccccc2Cl)C(=O)c2csnn2)cc1`, the inhibition was 3.39% (inactive).
For `CC1=CC=CC2=N/C(=N\S(=O)(=O)c3ccc(F)cc3F)c3ccccc3CN12` the value was -1.16% (inactive).
For `CCOC(=O)C1=C(C)NC(SC)=NC1c1ccccc1` (configuration not stated), the inhibition is 0.67% (inactive).
`Cc1c(C)c2c(OCC(=O)NCCCO)cc3c(c2oc1=O)CCC(C)(C)O3`: the inhibition is -6.81% (inactive).
On to `Nn1c(SCC(=O)N2c3ccccc3Sc3ccccc32)nnc1-c1n[nH]c2c1CCC2`, for which the inhibition was 12.9% (inactive).
Regarding `COC(=O)[C@]12C[C@H](CC(=O)NCc3ccc(C)o3)C(=O)N(CCC3=CCCCC3)C1=C[C@H](C(C)(C)C)O[C@@H]2C`, the inhibition is 0.73% (inactive).
With `N#Cc1c(-c2cccs2)nc(SCC(=O)c2ccc(Br)cc2)[nH]c1=O`, the inhibition was 76% (active).
On to `COc1ccccc1C(=O)Nc1nc2nc(-c3ccccc3)cc(=O)n2[nH]1`, for which the inhibition is 7.94% (inactive).
Turning to `CCOC(=O)[C@]12CCCC=C1N(Cc1ccc(OC)cc1)C(=O)[C@@H]2CC(=O)N1CCOCC1`, the inhibition was -1.51% (inactive).
Take `CCCCN1CCN(C(=O)c2ccc3c(c2)NC(=O)C(C)(C)O3)CC1`: the inhibition is -0.58% (inactive).
Turning to `O=C(C(=O)N1CCC(CNC(=O)c2cccnc2Cl)CC1)c1cccs1`, the inhibition is 2.4% (inactive).
Regarding `Cc1cccc(C(=O)NC(=S)N2CCN(c3ccc([N+](=O)[O-])cc3)CC2)c1`, the inhibition is 1.75% (inactive).
As to `O=C(NC1CCCC1)C1CSCCS(=O)(=O)N1Cc1ccccc1` (configuration not stated), the inhibition is 4% (inactive).
Take `C[C@H]1CN([C@@H](C)CO)C(=O)CCCn2nncc2CO[C@@H]1CN(C)C(=O)Nc1ccc(N2CCN(C)CC2)cc1`: the inhibition was 4.52% (inactive).
Regarding `COC(=O)c1c(NC(=O)CN2C(=O)NC(CCc3ccccc3)C2=O)sc2c1CCCCC2` (configuration not stated), the inhibition was 10% (inactive).
With `Cc1ccccc1-n1c(SCC(=O)Nc2cccc3ccccc23)nc(O)cc1=O`, the inhibition is 42.6% (active).
Consider `COC(=O)[C@]12C[C@H](CC(=O)N3CCN(C(=O)C4CC4)CC3)C(=O)N(CCC3=CCCCC3)C1=C[C@H](C(C)C)O[C@@H]2C1CC1`, for which the inhibition is 3.85% (inactive).
For the molecule `Cc1cc2nc(-c3ccc(F)cc3)c(Cc3ccsc3)n2c(C)c1Br`, the inhibition was 5.76% (inactive).
Take `CC1CCN(C(=O)c2ncn3c2C(=O)N[C@@H](C)C3)CC1`: the inhibition was 1.9% (inactive).
Consider `Cc1ccc(NC(=O)N2CCC(c3nc4c(nnn4Cc4c(F)cccc4Cl)c(=O)[nH]3)CC2)cc1`, for which the inhibition is 3.25% (inactive).
On to `CC(C)C[C@H](NC(=O)CC1CCCC1)C(=O)N1CCC[C@H]1C(=O)NCc1ccccc1`, for which the inhibition is -2.39% (inactive).
For `COC(=O)[C@]12C[C@H](CC(=O)NCc3ccc(OC)c(OC)c3)C(=O)N(Cc3ccccc3)C1=C[C@H](C(C)C)O[C@@H]2C1CC1` the value was 1.35% (inactive); for `C=CC1=C(C(=O)O)N2C(=O)[C@@H](NC(=O)/C(=N/OCC(=O)O)c3csc(N)n3)[C@H]2SC1`, 50.2% (active); for `Cc1cc(NC(=O)COC(=O)/C=C/c2ccc(C)o2)no1`, -0.62% (inactive).
In the case of `COc1ccccc1-c1nnc(NC(=O)c2ccc3ncsc3c2)o1`, the inhibition was 10.6% (inactive).
As to `O=C(c1ccccc1)c1ccc(-c2ccccc2C(=O)NC2CCCCN(Cc3ccc(Cl)cc3)C2=O)cc1` (configuration not stated), the inhibition was 12.5% (inactive).
For `C[C@@H]1CN([C@@H](C)CO)S(=O)(=O)c2ccc(-c3ccc(C(=O)N(C)C)cc3)cc2O[C@@H]1CN(C)Cc1ccccc1C(=O)O` the value was 3.43% (inactive); for `Cc1ccc2nc(SCC(=O)N3CC(C)OC(C)C3)nc(=O)n2c1` (configuration not stated), -10.3% (inactive); for `CC1CC1C(=O)OCC(=O)c1c(N)n(C)c(=O)n(C)c1=O` (configuration not stated), -4.36% (inactive).
With `O=C(C(=O)N1CCC(CNS(=O)(=O)Cc2ccccc2)CC1)c1cc2ccccc2o1`, the inhibition was 3.81% (inactive).
Take `CC(=O)Nc1ccc(S(=O)(=O)Nc2ccc(-c3ccc4nnc(C)n4n3)cc2)cc1`: the inhibition is 6.21% (inactive).
For `Cc1noc(NS(=O)(=O)c2ccc(N3CC(O)=C(c4ccccc4)C3=N)cc2)c1C` the value was 2.76% (inactive).
For `CCOc1ccc(Br)cc1S(=O)(=O)Nc1ccc(S(=O)(=O)Nc2cc(C)on2)cc1`, the inhibition is 14.9% (inactive).
Next, `Cc1ccccc1NC(=O)C1CCN(c2ncccn2)CC1`: -0.95% (inactive).
As for `CCOc1cc(C)ccc1OCc1nnc(SCC(=O)Nc2cccc(C(=O)O)c2)n1-c1ccccc1`, the inhibition is 42% (active).
On to `COc1cccc(-c2coc3cc4oc(=O)c(CC(=O)O)c(C)c4cc23)c1`, for which the inhibition is 46.5% (active).
For `O=C(NC1CCC1)c1ccc(C#Cc2cccc(F)c2)c[n+]1[O-]` the value was 1.31% (inactive); for `CCCCOCC1CN(CCCC)S(=O)(=O)c2c(Oc3ccc(F)cc3)cccc2O1` (configuration not stated), 2.41% (inactive); for `CCOC(=O)C(=O)N(Cc1ccccc1)c1ccccc1C(=O)Nc1cc(OC)ccc1OC`, -0.13% (inactive).
